# A selection: hits, their analogues and other compounds. The true share with any hit is near 9.9%.
# MCF10A rereplic: A quantitative high throughput screen for small molecules that induce DNA re-replication in MCF 10a normal breast cells | hit rate 2.9% among 350,000 | AID 624296, 2012 | MCF 10A DNA re-replication, Hoechst nuclear intensity, 48 h | Potency, µM (series often up to 46.1 µM), without a hit: at the top dose activity, positive = re-replication, actives largely listed as activators; note: potency is the fitted concentration of half-maximal effect; % of control where 0% means no effect; nearly all actives have a fitted effect of over 50% in size
# KB-3-1 cytotox: qHTS assay for MDR1-selective chemotherapeutics: Primary screen using the parental adenocarcinoma cell KB-3-1 | KB-3-1 viability, CellTiter-Glo ATP luminescence, 72 h | Potency, µM (highest dose often 46.1 µM), actives largely listed as cytotoxic | hit rate 1.4% among 400,000; note: potency is the fitted concentration of half-maximal effect; % is set by controls: 0 for no effect and ±100 for the full control effect; nearly all actives have a fitted effect of over 60% in size
#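 Viability of parental KB-3-1 cells, measured by CellTiter-Glo luminescence, followed a 72 h incubation at 37 °C with pinned compounds in phenol-red-free DMEM containing 10% FBS.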
# KB-V1 cytotox: qHTS assay for MDR1-selective chemotherapeutics: Primary screen using the drug-selected MDR subline cells KB-V1; KB-V1 MDR cells viability, CellTiter-Glo, 72 h; Potency, µM (highest dose often 46.1 µM), hits mostly cytotoxic; hit rate 3.4% among 400,000; AID 1347076, 2019; note: potency is the fitted concentration of half-maximal effect; % is set by controls: 0 for no effect and ±100 for the full control effect; nearly all actives have a fitted effect of over 60% in size
#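 qHTS viability screen in drug-selected KB-V1 MDR cells: 72 h compound treatment at 37 degrees C, ATP luminescence end point.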
# SW480 rerep: A quantitative high throughput screen for small molecules that induce DNA re-replication in SW480 colon adenocarcinoma cells; SW480 DNA re-replication, Hoechst DNA content imaging, 48 h; hit rate 1.8% among 340,000; Potency, µM (highest dose often 46.1 µM), for inactives: top-dose re-replication activation, usual class: activators; AID 624297, 2012; note: potency is the fitted concentration of half-maximal effect; % of control where 0% means no effect; nearly all actives have a fitted effect of over 55% in size
#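 Treated cells incubate 48 hr (37 C, 5% CO2), are stained 40 min with Hoechst, and nuclear fluorescence is enumerated; a rise in nuclei with high DNA signal marks re-replication.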
# IL1B secr inh: qHTS for Inhibitors of Inflammasome Signaling: IL-1-beta AlphaLISA Primary Screen | THP-1 LPS/ATP IL-1B secretion, AlphaLISA, 16 h; stronger effect = lower value | hit rate 4.7% among 360,000 | activity change, % at 57.5 µM | AID 743279, 2014; in the data active = activity change below about -50%; inconclusive = mostly about -30% to -49%; note: % is set by controls: 0 for no effect and ±100 for the full control effect
#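 THP-1 cells pretreated 1 hr with compounds (up to 57.5 uM final), then stimulated with LPS (250 ng/mL final) plus ATP (1.25 mM final); secreted IL-1B measured by AlphaLISA after 16 hr, decreased signal indicating inhibition.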
# * = called active by the depositor; i = inactive; ? = inconclusive; . = no result shown; [ ] = remark or other dose. Unless noted, calls come from the whole dose curve; as a rule, active = well fitted curve in the direction sought with a large enough effect; inconclusive = small, poorly fitted or top-dose-only effect, or another doubt; inactive = no such curve, though single readings can be large; an effect the other way counts as inactive or inconclusive.
SMILES,MCF10A rereplic,KB-3-1 cytotox,KB-V1 cytotox,SW480 rerep,IL1B secr inh
CNC[C@H](CC1CCCCC1)NC[C@H](CO)NCCc1cccc(C(F)(F)F)c1,?,?,i,?,-60*
COc1ccccc1NC(=O)CSc1nc2nc(C)cc(C)c2c(=O)[nH]1,?,i,i,0%,9
COCCN(C(=O)c1ccc2c(c1)S(=O)(=O)N=C1CCCCCN12)c1c(N)n(CC(C)C)c(=O)[nH]c1=O,3%,i,i,-5%,5
O=C(Cc1ccccc1)N/N=C/c1cc(Br)cc(Br)c1O,7.3µM*,?,i,4.1µM*,135
C[N+]1(CC(=O)c2c3ccccc3cc3ccccc23)CCOCC1,.,i,i,.,.
CCN(CC)C(=O)c1cc(-c2ccc(Br)cc2)on1,27%,i,5.2µM*,9%,-30
COc1ccc(CNC(=O)Cn2nnc(-c3ccc(C(F)(F)F)cc3)n2)cc1,.,i,?,.,.
CCOC(=O)C(C)Oc1cccc2c(=O)n(CC(=O)NCc3ccc(F)cc3)ccc12 (centres undefined),?,1.3µM*,1.3µM*,?,84
COc1ccc(/C=C2\CCCC3C2=NC(=S)NC3c2ccc(OC)cc2)cc1 (centres undefined),7.3µM*,i,i,18µM*,0
COc1ccc(CNC(=O)CCS(=O)(=O)c2cc3c(cc2Cl)NC(=O)CO3)cc1,-3%,i,?,?,-2
Cc1nc2c(=O)[nH]n(C)c2nc1C,.,i,i,.,-8
O=C(CCc1ccc(O)c(O)c1)NNC(=S)Nc1ccc(Br)cc1Cl,7%,i,i,-5%,-4
CCc1ccc(-c2cc(C)no2)cc1S(=O)(=O)N1CCCN(Cc2ccc(F)cc2)C1,?,?,?,?,-52*
CCc1nnc(NC(=O)c2ccc(S(=O)(=O)N(C)Cc3ccccc3)cc2)o1,-1%,?,3.7µM*,2.6µM*,44
COc1ccc(NC(=O)CN(C)C(C)C(=O)NC(=O)NC2CCCCC2)cc1 (centres undefined),15%,i,?,4%,-10
Nc1ccc2ccc(O)cc2c1,7.3µM*,i,i,18µM*,46
CCOC(=O)/C=C/C(=O)Nc1ccccc1C(=O)NC1CCCCC1,?,i,i,?,-51*
CCNC(=O)CC1C(=O)N(c2ccc(C)cc2)C(=O)N1Cc1ccc(C)cc1 (centres undefined),.,i,i,.,.
O=[N+]([O-])c1ccc2c(c1)ncn2CCc1ccccc1,?,i,i,-16%,10
CCN(CC)S(=O)(=O)c1ccc2c(c1)oc(=O)n2CC(=O)NC1CCCCC1,-4%,i,i,-6%,-13
CC1(C)CC(=O)C(C=NCCN2CCOCC2)=C(O)C1,-5%,i,i,6.5µM*,1
O=C1c2cccc3cccc(c23)C(=O)N1CCN1CCN(C(=S)Nc2ccc(Cl)cc2)CC1,-4%,i,i,-2%,16
Cc1ccc(C(C)C)c(OCC(O)CN2CCc3ccccc3C2)c1 (centres undefined),?,?,?,?,-101*
CCCn1c(SCc2nc(-c3ccc(OC)c(OC)c3)no2)nnc1-c1ccccc1,.,i,?,.,.
COc1cc(OC)cc(C(=O)N[C@H](C(=O)NC2=NCCS2)C(C)C)c1,-1%,i,12µM*,-1%,4
SMILES,MCF10A rereplic,KB-3-1 cytotox,KB-V1 cytotox,SW480 rerep,IL1B secr inh
CN1CCN(CC(=O)Nc2nc(-c3c[nH]c4ccccc34)cs2)CC1,-9%,i,i,-5%,-68*
O=C(NCc1ccco1)c1ccc(COc2ccccc2[N+](=O)[O-])o1,-35%,i,i,3%,0
Cc1ccsc1CNC(=O)C1(C)CCN1C(=O)C(C)C (centres undefined),.,i,i,.,15
O=C(c1cccc(C(F)(F)F)c1)N1CCC(O)(CS(=O)(=O)Cc2ccc(Cl)cc2)CC1,8%,i,12µM*,0%,15
CCC(CO)Nc1ncnc2c1cnn2-c1ccc(C)cc1 (centres undefined),.,i,?,.,.
NC(=S)Nc1cccc(O)c1,14%,i,i,-9%,0
COc1cc(/C=N/N=C2/NC(=O)C(Cc3ccccc3)S2)ccc1O (centres undefined),18µM*,i,?,28%,-13
C[C@H](CO)N1C[C@H](C)[C@@H](CN(C)S(=O)(=O)c2ccc(F)cc2)Oc2ccc(NS(=O)(=O)c3ccc(F)cc3)cc2C1=O,-3%,i,?,21%,-7
O=C(Nc1cc(C(=O)N2CCN(c3ccccc3O)CC2)ccc1Cl)c1cccs1,?,i,i,?,?
C=CCOC(=O)C1=C(C)NC(SCC(=O)Nc2nccs2)=C(C#N)C1c1ccc(Cl)cc1 (centres undefined),1µM*,?,i,1.6µM*,-6
CC(C)Oc1cccc(C(=O)Nc2ccc(CN3CCOCC3)cc2)c1,-10%,i,?,2%,6
CCCCCCSc1cc(-c2nc3ccc(C)cn3c2NCCCC)ccc1OC,?,i,?,?,-72*
CCCSCCCNC(=O)c1ccc(NC(=O)C2=CSCCO2)cc1,3%,i,i,-2%,?
[2H]c1c([2H])c([2H])c(-c2nc(N3CCCCCC3)sc2C(=O)c2ccccc2)c([2H])c1[2H],7.3µM*,i,i,?,-18
C=CC[C@@H](CC(=O)OC(C)(C)C)C(=O)OC[C@@H]1CCCN1C(=O)[C@@H](CC=C)CC(=O)N(CCO)Cc1ccccc1,15%,i,i,-14%[9.22 µM],-55*
CCCc1cc(=O)oc2cc(C)cc(OC(C)C(=O)NCCN3CCOCC3)c12 (centres undefined),-4%,i,i,24%,25
Cc1nn(CC(=O)Nc2cc(F)ccc2F)c(=O)c2cccn12,.,i,i,.,.
COc1ccc(NC(=O)C2CCN(C3=NS(=O)(=O)C(c4ccc(C)c(C)c4)=C3C)CC2)c(OC)c1,.,i,i,.,.
CCC(CO)Oc1cc(NC(=O)c2ccccc2Cl)c2ncn(C(C)C)c2c1 (centres undefined),3%,i,i,-1%,-16
COc1ccc(OC)c(S(=O)(=O)N2CCC(C(=O)N3CCc4ccccc4C3)CC2)c1,19%,i,i,-2%,-17
Cc1ccc(Oc2c(C(N)=O)cc([N+](=O)[O-])cc2[N+](=O)[O-])cc1,?,21µM*,i,?,-85*
COc1ccc(-c2csc(CCN3N=C(C)CC3=O)n2)cc1,-4%,i,?,11%,-53*
